Screens deposited in PubChem by National Center for Advancing Translational Sciences (NCATS).
Vaccinia Venus: inhibitors of vaccinia virus (Venus reporter) | Vaccinia virus Venus reporter expression, fluorescence | Potency, µM (series often up to 36.5 µM), for inactives: at the top dose activity change, negative = inhibition, actives largely listed as inhibitors | hit rate 0.46% among 330,000; calls by dose curve; tested in A549 cells; also: nearly all actives have a fitted effect of over 30% in size
LASV entry inh: inhibitors of Lassa virus binding or cell entry. Potency, µM (titrated, usually from 37.9 µM), inactives show at the highest dose activity change, negative = inhibition, usual class: inhibitors. AID 540256. Lassa virus pseudotype entry inhibition, cell reporter. hit rate 1.2% among 300,000; calls by dose curve; tested in HEK293 cells; also: nearly all actives have a fitted effect of over 50% in size
VACV mCherry inh: inhibitors of vaccinia virus infection (mCherry reporter signal); Potency, µM (titrated, usually from 36.5 µM), without a hit: at the highest dose activity change, negative = inhibition, most hits filed as inhibitors; Vaccinia virus mCherry reporter infection, fluorescence; AID 720579; hit rate 0.63% among 310,000; calls by dose curve; tested in A549 cells; also: nearly all actives have a fitted effect of over 35% in size
Sm TGR block: inhibitors of Schistosoma mansoni thioredoxin glutathione reductase | hit rate 3% among 360,000 | Potency, µM (top dose mostly 114 µM), for the others: at the highest dose activity change, negative = inhibition, most hits filed as inhibitors | purified TGR, DTNB reduction, TNB absorbance 405 nm; active = well fitted inhibition curve with a large enough effect; inconclusive = small, poorly fitted or top-dose-only effect; inactive = no such curve, though single readings can be large or run the other way; also: nearly all actives have a fitted effect of over 60% in size
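Kinetic colorimetric format: TGR-catalysed, NADPH-driven DTNB reduction monitored via TNB absorbance. Enzyme dispensed at 20 nM; compound exposure 15 min at room temperature before reaction start.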
FMDV inh: blocks foot and mouth disease virus. AID 1159524. FMDV antiviral cell-based qHTS. hit rate 1.2% among 410,000. Potency, µM (titrated, usually from 57.9 µM), for the others: at the highest dose activity change, negative = inhibition, most hits filed as inhibitors; calls by dose curve; tested in HEK293T cells; also: read-out not given here; nearly all actives have a fitted effect of over 45% in size
Marburg entry inh: blocks Marburg virus binding to or entry into cells. hit rate 1.8% among 300,000. Marburg virus pseudotyped entry inhibition, cell reporter. AID 540276. Potency, µM (highest dose often 37.8 µM), inactives show at the top dose activity change, negative = inhibition, actives largely listed as inhibitors; calls by dose curve; tested in HEK293 cells
* hit, by the source's call; i = inactive; ? = inconclusive; / = no result shown; ! = not confirmed by another sample; [ ] = remark or other dose. Most compounds without a hit are left out; they make up all but 5.4% or so of the library. % is scaled to controls: 0 for no effect and ±100 for the full control effect; potency is read from the fitted curve at half-maximal effect.

SMILES	Vaccinia Venus	LASV entry inh	VACV mCherry inh	Sm TGR block	FMDV inh	Marburg entry inh
Cc1cc(C)c(NC(=O)c2sc3nc(C)[nH]c(=O)c3c2C)c(C)c1	/	/	/	14%	/	/
Cc1cnc(CN(C)Cc2c(C(=O)N3CCc4ccccc4C3)nc3ccc(Cl)cn23)[nH]1	-9%	-12%	-15%	0%	-6%	?
N#C/C(=N\Nc1ccc(Cl)cc1)C(=O)c1ccccc1	?	?	-24%	-10%	?	11µM*
N=c1c2c(-c3ccccc3)c(-c3ccccc3)oc2ncn1CCCN1CCOCC1	/	?	/	-5%	?	8.2µM*
COc1ccccc1-n1cc([C@@H]2C[C@H]3CN(c4ccccc4)C(=O)[C@]34CCCN24)cn1	-16%	?	-17%	14%	-7%	10µM*
Cc1cc(C)n2nc(C(=O)NCC3Cc4cccc(-c5ccc(S(C)(=O)=O)cc5)c4O3)cc2n1 (configuration not stated)	-1%	/	-10%	/	34%	/
O=C1C=CC(=O)N1c1ccc(OC(F)F)cc1	-21%	-8%	i	0.35µM*	-19%	?
CC(=O)OCC1=C(C(=O)O)N2C(=O)C(NC(=O)Cc3ccccc3)C2SC1 (configuration not stated)	-4%	/	-1%	/	/	/
O=C1C2C(C(=O)N1/N=C/c1ccc(N3CCCCC3)o1)C1C=CC2C12CC2 (configuration not stated)	-3%	0%	-7%	4µM*	-9%	6%
CCN(C(=O)c1cnc(N2CCOCC2)c2ccccc12)c1cc(C)ccc1C	-3%	5µM*	-14%	-2%	-23%	/
Cc1ccc(C2CC(=O)N3CN(c4ccc(Br)cc4)CSC3=C2C#N)o1 (configuration not stated)	/	-2%	/	28µM*	2%	2%
N#C/C(=C\c1ccc(N2CCOCC2)o1)C(=O)Nc1ccc(O)cc1	19%	?	?	/	20%	?
COc1cccc(C2/C(=C(/O)c3cnn(-c4ccccc4)c3C)C(=O)C(=O)N2CCN(C)C)c1OC (configuration not stated)	-2%	-7%	-11%	-30%	0%	1.1µM*
Cc1ccc(/C=C/C(=O)N2CCC(c3nc4ccccc4o3)CC2)cc1	-5%	7%[46.1 µM]	1%	0%	11%	-1%[46.1 µM]
CCOC(=O)C1CCN(C2CC(=O)N(c3cccc(Cl)c3)C2=O)CC1 (configuration not stated)	-3%	0%	i	-48%	/	11%
CNc1ccc(Br)cc(C(=O)/C=C/c2cccc(OC)c2)c1=O	/	?	/	3.2µM*	?	?
CCCc1c(-c2ccc(O)cc2)nn(-c2ccc(O)cc2)c1-c1ccc(O)cc1	-14%	0.29µM*	i	0%	0%	?
CCOc1ccc(CCNC(=O)C2CCC(CNS(=O)(=O)c3ccc(Cl)cc3)CC2)cc1OCC (configuration not stated)	-7%	1%[46.1 µM]	-2%	-7%	-8%	/
Cc1cc(/C=C/c2cccc3sc(C)[n+](CCCCI)c23)ccc1N(CCCl)CCCl	372%	/	54%	/	/	/
COc1ccc(/C=N/NC(=O)c2ccc(O)cc2)cc1CN1CCCc2ccccc21	-17%	?	i	-6%	40µM*	-25%
Cc1ccc(S(=O)(=O)Nc2nc3n(n2)C(c2ccc(Cl)cc2)C=C(c2ccccc2)N3)cc1 (configuration not stated)	2%	1%[46.1 µM]	-1%	2%	-12%	-21%[46.1 µM]
COc1ccc(CCN2C(=O)CS/C2=N/NC(=O)c2ccccc2F)cc1OC	-25%	0%	-26%	-4%	-32%	-7%
C=CCN1C(=O)/C(=c2\sc3nc(=O)c(Cc4ccccc4)nn3c2=O)c2ccccc21	-2%	-5%	i	1.4µM*	-21%	27%
CCOCCn1ccc2c(OCC(=O)Nc3cc(C)cc(C)c3)cccc2c1=O	10%	-3%[46.1 µM]	0%	3%	-20%	/
CCN1C(=O)CC(CC(=O)N2CCC(c3nc4ccc(F)cc4[nH]3)CC2)(c2ccccc2C)C1=O (configuration not stated)	-5%	/	-29%	/	-11%	/
SMILES	Vaccinia Venus	LASV entry inh	VACV mCherry inh	Sm TGR block	FMDV inh	Marburg entry inh
COc1ccc(Cl)cc1NC(=O)Cc1ccc(NC(=O)N2CCCCc3ccccc32)cc1	-13%	-4%[46.1 µM]	-13%	-6%	-15%	/
COc1ccc(CNc2cccc3[nH]c(C(F)(F)F)nc23)cc1OC	-24%	/	-14%	20µM*	-24%	/
O=C(CCOc1ccccc1)N(Cc1cccnc1)c1nc2c(F)cccc2s1	-5%[7.34 µM]	5%[46.1 µM]	-15%[7.34 µM]	2.2µM*	-18%	/
Cc1cc(N2CCOCC2)nc2ccc(NC(=O)C3CCCCC3)cc12	-18%	/	-17%	/	12%	/
COc1cccc(/C=N/Nc2nc(N3CCCC3)nc(N3CCCC3)n2)c1O	-26%	16%	-14%	9%	/	26µM*
Cc1cccc(C(=O)NCc2nc(-c3cccc(NC(=O)c4ccoc4C)c3)oc2C)n1	-10%	/	-14%	/	-19%	/
CCOC(=O)c1ccc(Nc2cc(C)nc(N3CCOCC3)n2)cc1	13µM*	-24%	10µM*	?	0%	?
CCN(CC)S(=O)(=O)c1cnccc1N1CCN(c2cccc(Cl)c2)CC1	?	?	-28%	2%	40µM*	?
C/C(=N\NC(=O)c1nnn(-c2nonc2N)c1-c1ccccc1)c1ccccc1O	?	?	2µM*	1%	29%	?
Cc1ccc(NC(=O)C2CCN(C(=O)c3cnn(-c4ccccc4)c3-n3cccc3)CC2)cc1C	-20%	-14%[46.1 µM]	-24%	8%	?	-18%[46.1 µM]
COCCn1c(CNC(=O)c2ccccc2C)nc2cccnc21	-6%	0%[46.1 µM]	-10%	1%	-13%	/
COc1nc(NC(C)C)nc(N(C#N)CN2C(=O)c3ccccc3S2(=O)=O)n1	-20%	8%	?	-35%	?	2%[46.1 µM]
O=C(NCc1cccnc1)c1cnn(-c2ncc3c(n2)-c2ccccc2CCC3)c1C1CC1	-9%	/	-16%	/	-14%	/
CCN(c1nc(N)c(C(=O)N=C(N)N)nc1Cl)C(C)C	-28%	?	-16%	/	-29%	14µM*
Cc1nn2c(=O)cc(COC(=O)c3ccc(NC(=O)COc4ccc(Cl)cc4)cc3)nc2s1	-23%	?	-4%	7%	16µM*	/
Cn1cccc1C(=O)N1CCC2(CCCN(c3ccccn3)C2)CC1	/	/	/	/	-5%	/
CC(C)(C)N1C(=O)[C@H]2[C@H]3[C@H](O)[C@H](O)C/C(=N\OCc4ccccc4)[C@H]3CC[C@H]2C1=O	/	/	/	/	/	-9%[14.2 µM]
CCc1cccc(NC(=O)C2CCC(CNS(=O)(=O)c3ccc(Br)s3)CC2)c1 (configuration not stated)	-9%	19%[46.1 µM]	-1%	-2%	?	1%[46.1 µM]
Cn1cccc1/C=C1\SC(=Nc2ccccc2)NC1=O	/	/	/	-25%	60%	/
c1ccc(-c2noc(-c3ccc4c(c3)OCO4)n2)nc1	-14%	0.41µM*	i	-5%	/	?
O=c1[nH]c2ccccc2n1CCCN1CCC(n2c(=O)[nH]c3cc(Cl)ccc32)CC1	-20%	?	-27%	12%	?	11µM*!
COc1ccccc1NC(=O)c1nc(S(=O)(=O)Cc2ccccc2)ncc1Cl	?	?	-9%	10µM*	28µM*	?
